Screening data: PubChem BioAssay, several laboratories
Rows were chosen to be rich in hits. Some 3.1% of all compounds tested hit in one or more screens of this group.
BoNT F protease: blocks Botulinum neurotoxin F light chain protease; Multiplex microsphere protease cleavage assay, flow cytometry; inhibition, % at 10 µM; 0.22% of 360,000 active; AID 588497; in the data active = inhibition above about 35%, passing the limit was not always enough; inconclusive = no clear call, values can overlap the other calls
PriA SSB inh: blocks PriA binding to SSB C-terminal tail. AlphaScreen SSBct-PriA binding, biotinylated peptide. inhibition, % at 33 µM. 0.6% of 430,000 active. AID 1272365; in the data active = inhibition mostly above about 37%, no sharp cut-off; inactive = mostly below about 20%
BoNT-A LC inh2: blocks Botulinum neurotoxin A light chain protease. multiplex microsphere protease substrate cleavage, flow cytometry. inhibition, % at 10 µM. 0.17% of 360,000 active
Anthrax LF inh2: anthrax lethal factor protease inhibition; AID 588501; inhibition, % at 10 µM; 0.12% of 360,000 active; multiplex microsphere protease cleavage assay, LF; P15917
Target sequence (P15917 whole entry, looked up): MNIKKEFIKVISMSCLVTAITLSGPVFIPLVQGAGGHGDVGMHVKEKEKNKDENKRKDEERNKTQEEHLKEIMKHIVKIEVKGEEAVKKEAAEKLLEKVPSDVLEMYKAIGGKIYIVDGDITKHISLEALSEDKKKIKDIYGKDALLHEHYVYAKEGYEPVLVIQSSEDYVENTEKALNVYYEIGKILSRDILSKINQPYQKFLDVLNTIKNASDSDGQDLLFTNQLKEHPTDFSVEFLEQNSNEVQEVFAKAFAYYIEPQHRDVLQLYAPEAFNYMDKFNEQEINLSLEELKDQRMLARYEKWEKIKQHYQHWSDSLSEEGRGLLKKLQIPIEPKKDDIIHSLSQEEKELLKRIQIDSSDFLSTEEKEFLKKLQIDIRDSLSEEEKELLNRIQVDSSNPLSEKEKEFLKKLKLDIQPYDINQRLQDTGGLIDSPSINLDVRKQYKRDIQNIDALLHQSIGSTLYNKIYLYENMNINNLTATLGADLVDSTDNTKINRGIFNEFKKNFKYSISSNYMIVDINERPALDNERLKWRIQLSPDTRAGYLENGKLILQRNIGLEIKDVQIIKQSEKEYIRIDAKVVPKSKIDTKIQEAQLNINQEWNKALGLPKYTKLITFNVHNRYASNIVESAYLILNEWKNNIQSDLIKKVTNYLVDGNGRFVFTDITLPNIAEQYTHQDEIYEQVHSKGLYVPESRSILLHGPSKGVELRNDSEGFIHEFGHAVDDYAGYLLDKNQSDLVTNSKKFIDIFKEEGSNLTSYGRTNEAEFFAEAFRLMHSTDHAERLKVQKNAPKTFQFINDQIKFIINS
Bead autofluor: compound fluorescence in toxin protease inhibitor counterscreen; AID 624483; compound autofluorescence counterscreen, microsphere flow cytometry; active compounds read high; fluorescence intensity (test concentration not listed); 3.1% of 360,000 active; in the data active = fluorescence intensity above about 16000; inconclusive = no clear call, values can overlap the other calls
Hits are given with their value. Cut-off read from the data, not from the text of the source, unless noted: active = inhibition above about 30%; inconclusive = no clear call, values can overlap the other calls; inactive = below that.

How did NS(=O)(=O)c1ccc(NC(=O)c2ccno2)cc1 do in these assays?
PriA SSB inh: inactive

What do the screens show for `COc1ccc(Cl)cc1C(=O)NCCc1csc(-c2cccc(F)c2)n1`?
PriA SSB inh: inactive

What do the screens show for `COc1ccccc1C(C)Nc1ccc(S(=O)(=O)N2CCOCC2)cc1[N+](=O)[O-]` (stereo unspecified)?
PriA SSB inh: 70.2

Results for O=c1cc(-c2ccccn2)nc(-c2ccccn2)[nH]1 ?
PriA SSB inh: 152

What do the screens show for `CN(C)S(=O)(=O)c1ccc(C(=O)Nc2ccccc2C(=O)O)cc1`?
BoNT F protease: inactive; PriA SSB inh: inactive; BoNT-A LC inh2: inactive; Anthrax LF inh2: inactive; Bead autofluor: inactive

How did O=C(Cc1nc(-c2ccc([N+](=O)[O-])cc2)cs1)Nc1ccccc1 do in these assays?
BoNT F protease: inactive; PriA SSB inh: inactive; BoNT-A LC inh2: inactive; Anthrax LF inh2: inactive; Bead autofluor: 21221

Results for CCc1noc(C)c1C(=O)OCC(=O)c1ccc(OC)c(OC)c1 ?
BoNT F protease: inactive; PriA SSB inh: inactive; BoNT-A LC inh2: inactive; Anthrax LF inh2: inactive; Bead autofluor: inactive

What do the screens show for `Cc1ccc(C)c(-n2c(-c3ccc4c(c3)OCO4)n[nH]c2=S)c1`?
BoNT F protease: inactive; PriA SSB inh: inactive; BoNT-A LC inh2: inconclusive; Anthrax LF inh2: inactive; Bead autofluor: 23573

What do the screens show for `Nc1nc(SCC(=O)NCc2ccc3c(c2)OCO3)n[nH]1`?
BoNT F protease: inactive; PriA SSB inh: inactive; BoNT-A LC inh2: inactive; Anthrax LF inh2: inactive; Bead autofluor: inactive

How did c1ccc(-c2nnc(-c3ccco3)c(-c3ccco3)n2)nc1 do in these assays?
PriA SSB inh: 114

What do the screens show for `CN(CC1CCCO1)S(=O)(=O)c1ccc(C(=O)Nc2nc(-c3cccnc3)cs2)cc1` (stereo unspecified)?
PriA SSB inh: inactive

What do the screens show for `COc1ccc(C)cc1NC(=O)CSc1cc(-c2ccccn2)nc(C)n1`?
PriA SSB inh: inactive

How did Nn1c(SCC(=O)NC2CCCCC2)nnc1-c1ccccc1 do in these assays?
BoNT F protease: inactive; PriA SSB inh: inactive; BoNT-A LC inh2: inactive; Anthrax LF inh2: inactive; Bead autofluor: inactive

What do the screens show for `Cc1cc(C(=O)Nc2c(F)cc(F)cc2Br)c(C)o1`?
BoNT F protease: inactive; PriA SSB inh: inactive; BoNT-A LC inh2: inactive; Anthrax LF inh2: inactive; Bead autofluor: 17675

Results for O=C(NC12CC3CC(CC(C3)C1)C2)c1cncc(O)c1 ?
BoNT F protease: inactive; PriA SSB inh: inactive; BoNT-A LC inh2: inactive; Anthrax LF inh2: inactive; Bead autofluor: 20010

What do the screens show for `CN(CC(=O)O)S(=O)(=O)c1ccc(F)cc1`?
BoNT F protease: inactive; PriA SSB inh: inactive; BoNT-A LC inh2: inactive; Anthrax LF inh2: inactive; Bead autofluor: inactive

How did COc1ccc(CCn2c(NCc3ccco3)nc3c2c(=O)[nH]c(=O)n3C)cc1 do in these assays?
BoNT F protease: inactive; PriA SSB inh: inactive; BoNT-A LC inh2: inactive; Anthrax LF inh2: inactive; Bead autofluor: inactive

What do the screens show for `CCOc1ccc(Nc2nc(C(=O)Nc3nc4ccc(C)cc4s3)cs2)cc1`?
PriA SSB inh: inactive

Results for CCOC(=O)N1CCN(C(=O)c2cccn3c(=O)c4sccc4nc23)CC1 ?
BoNT F protease: inactive; PriA SSB inh: inactive; BoNT-A LC inh2: inconclusive; Anthrax LF inh2: inactive; Bead autofluor: 22718

What do the screens show for `Nc1cc(-c2ccc(Br)cc2)nc2cc(-c3ccccc3)nn12`?
BoNT F protease: inactive; PriA SSB inh: inactive; BoNT-A LC inh2: inactive; Anthrax LF inh2: inactive; Bead autofluor: inactive

Results for O=S(=O)(NCc1ccnc(-c2cccs2)c1)c1ccc2c(c1)CCO2 ?
PriA SSB inh: inactive

How did COc1nn(C)cc1C(=O)N1CCc2nc3ccccn3c(=O)c2C1 do in these assays?
PriA SSB inh: inactive

Results for CC1Oc2ccccc2OC1C(=O)N1CCN(C)CC12CCCC2 (stereo unspecified) ?
PriA SSB inh: inactive

How did CC(C)[C@H](N)c1nnc(SCc2ccc(Cl)cc2)o1 do in these assays?
BoNT F protease: inactive; PriA SSB inh: inactive; BoNT-A LC inh2: inactive; Anthrax LF inh2: inactive; Bead autofluor: 25032

How did COc1cc(C(=O)Nc2cccc(C(C)=O)c2)cc(OC)c1OC do in these assays?
BoNT F protease: inactive; PriA SSB inh: inactive; BoNT-A LC inh2: inactive; Anthrax LF inh2: inactive; Bead autofluor: inactive

Results for CCOc1cn(C)c(C(=O)Nc2ccccc2CC)cc1=O ?
PriA SSB inh: inactive

Results for CCCc1cc(Nc2c(C)n(C)n(-c3ccccc3)c2=O)n2c(nc3ccccc32)c1C#N ?
BoNT F protease: inactive; PriA SSB inh: inactive; BoNT-A LC inh2: inactive; Anthrax LF inh2: inactive; Bead autofluor: 22932

Results for NC(=O)c1nn(-c2cccc(Cl)c2)c(=O)cc1O ?
BoNT F protease: inactive; PriA SSB inh: inactive; BoNT-A LC inh2: inactive; Anthrax LF inh2: inactive; Bead autofluor: 16281

Results for CC(=O)c1ccc(S(=O)(=O)N2CCC(NC(=O)Nc3cccc(F)c3)CC2)cc1 ?
BoNT F protease: inactive; PriA SSB inh: inactive; BoNT-A LC inh2: inactive; Anthrax LF inh2: inactive; Bead autofluor: inactive

Results for O=C(c1cc2n(n1)CCCO2)N1CCN(Cc2ccc3c(c2)OCO3)CC1 ?
PriA SSB inh: inactive

What do the screens show for `CC(=O)n1nc(-c2cccc(C)c2)nc1SCC(=O)Nc1ccccc1`?
BoNT F protease: inactive; PriA SSB inh: inactive; BoNT-A LC inh2: inactive; Anthrax LF inh2: inactive; Bead autofluor: inactive

What do the screens show for `Cc1ccc(C(=O)N/N=C/c2ccccn2)cn1`?
PriA SSB inh: inactive

How did CN1CCN(Cc2nc3ccccc3n2C)CC1 do in these assays?
BoNT F protease: inactive; PriA SSB inh: inactive; BoNT-A LC inh2: inconclusive; Anthrax LF inh2: inactive; Bead autofluor: 19606

Results for O=S(=O)(NCc1cccnc1-c1ccsc1)c1cccs1 ?
PriA SSB inh: inactive

Results for Cc1ccccc1C(=O)NNC(=O)C(=O)Nc1cccc(Cl)c1C ?
BoNT F protease: inactive; PriA SSB inh: inactive; BoNT-A LC inh2: inactive; Anthrax LF inh2: inactive; Bead autofluor: 20831

What do the screens show for `O=C(c1cccc2c1-c1ccccc1/C2=N/O)N1CCCCC1`?
BoNT F protease: inactive; BoNT-A LC inh2: inconclusive; Anthrax LF inh2: inactive; Bead autofluor: 20508

Results for O=C(c1cc(-c2ccccc2)nc2ccccc12)N1CCC2(CC1)OCCO2 ?
BoNT F protease: inactive; PriA SSB inh: inactive; BoNT-A LC inh2: inactive; Anthrax LF inh2: inactive; Bead autofluor: 23724

How did COc1ccc(NC(=O)Cn2cnc3c(cnn3C(C)(C)C)c2=O)c(OC)c1 do in these assays?
PriA SSB inh: inactive

Results for CC(=NNC(=S)N1CC2CCC(CC2)C1)c1ccncn1 ?
BoNT F protease: 59.1; PriA SSB inh: inactive; BoNT-A LC inh2: inactive; Anthrax LF inh2: 57.2; Bead autofluor: inactive

What do the screens show for `O=C(COC(=O)c1cnccn1)c1ccc2c(c1)CCCC2`?
BoNT F protease: inactive; PriA SSB inh: inactive; BoNT-A LC inh2: inactive; Anthrax LF inh2: inactive; Bead autofluor: 20610

How did COc1ccccc1N1CCN(C(=O)Nc2ccc(F)c(Cl)c2)CC1 do in these assays?
BoNT F protease: inactive; PriA SSB inh: inactive; BoNT-A LC inh2: inactive; Anthrax LF inh2: inactive; Bead autofluor: inactive

What do the screens show for `COC(=O)C1=C(C)NC(=O)CC1c1ccc(F)c(Br)c1` (stereo unspecified)?
BoNT F protease: inactive; PriA SSB inh: inactive; BoNT-A LC inh2: inconclusive; Anthrax LF inh2: inactive; Bead autofluor: 23452

How did Cc1ccc(-c2cc(C(=O)N3CCOCC3)c3ccccc3n2)cc1 do in these assays?
BoNT F protease: inactive; PriA SSB inh: inactive; BoNT-A LC inh2: inactive; Anthrax LF inh2: inactive; Bead autofluor: inactive
